A selection: hits, their analogues and other compounds. The true share with any hit is near 6.6%.
MCF10A rerep: A quantitative high throughput screen for small molecules that induce DNA re-replication in MCF 10a normal breast cells | MCF 10A DNA re-replication, Hoechst nuclear intensity, 48 h | Potency, µM (highest dose often 46.1 µM), inactives show at the top dose activity, positive = re-replication, hits mostly activators | actives 2.9% (n = 350,000); also: % of control where 0% means no effect; nearly all actives have a fitted effect of over 50% in size
KB-3-1 tox: qHTS assay for MDR1-selective chemotherapeutics: Primary screen using the parental adenocarcinoma cell KB-3-1; KB-3-1 viability, CellTiter-Glo ATP luminescence, 72 h; actives 1.4% (n = 400,000); Potency, µM (highest dose often 46.1 µM), actives largely listed as cytotoxic; AID 1347075, 2019; also: % is scaled to controls: 0 for no effect and ±100 for the full control effect; nearly all actives have a fitted effect of over 60% in size
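Cytotoxicity measured as CellTiter-Glo luminescence after 72 h at 37 C. Compound titrations were pinned onto drug-naive KB-3-1 parental adenocarcinoma cells grown in DMEM with 10% FBS, and normalized data fitted to concentration-response curves.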
RGS4 inh: Inhibitors of Regulator of G Protein Signaling (RGS) 4: qHTS. Regulator of G-protein signaling 4 (Homo sapiens), P49798. Transcreener GDP fluorescence polarization, RGS4-accelerated GTP hydrolysis. Potency, µM (top dose mostly 114 µM), without a hit: at the top dose activity change, negative = inhibition, actives largely listed as inhibitors. actives 0.039% (n = 390,000). AID 504845, 2011; also: % is scaled to controls: 0 for no effect and ±100 for the full control effect; nearly all actives have a fitted effect of over 75% in size
Target sequence (P49798 whole entry, looked up): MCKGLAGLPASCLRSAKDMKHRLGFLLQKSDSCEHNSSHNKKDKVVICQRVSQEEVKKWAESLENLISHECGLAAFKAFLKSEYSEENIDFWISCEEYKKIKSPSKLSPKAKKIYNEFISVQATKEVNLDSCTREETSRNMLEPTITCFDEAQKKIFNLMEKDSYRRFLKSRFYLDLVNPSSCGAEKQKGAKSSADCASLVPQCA
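MLSMR compounds (23 nl, pin-transferred) preincubated 10 min at room temperature with a 500nM (2x) first reagent, then RGS4 at 900nM (2x) plus Transcreener GDP mix added; fluorescence polarization (620/688 nm) read before and after 90 min at 30 °C.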
PTAP TSG101 blk: qHTS Assay for Iinhibitors of HIV-1 Budding by Blocking the Interaction of PTAP/TSG101 | Tumor susceptibility gene 101 protein (Homo sapiens), Q99816 | Fluorescence polarization, FITC-PTAP peptide / Tsg101 binding | Potency, µM (titrated, usually from 115 µM), inactives show top-dose activity change, negative = inhibition, usual class: inhibitors | 340,000 tested, under 10 active; active = well fitted inhibition curve with a large enough effect in the main read-out, with a control signal flat, not every such curve was filed as active; inconclusive = small, poorly fitted or top-dose-only effect, or effect the other way, or a change in a side signal; inactive = no such curve, though single readings can be large or run the other way; also: % of control where 0% means no effect
Target sequence (Q99816 whole entry, looked up): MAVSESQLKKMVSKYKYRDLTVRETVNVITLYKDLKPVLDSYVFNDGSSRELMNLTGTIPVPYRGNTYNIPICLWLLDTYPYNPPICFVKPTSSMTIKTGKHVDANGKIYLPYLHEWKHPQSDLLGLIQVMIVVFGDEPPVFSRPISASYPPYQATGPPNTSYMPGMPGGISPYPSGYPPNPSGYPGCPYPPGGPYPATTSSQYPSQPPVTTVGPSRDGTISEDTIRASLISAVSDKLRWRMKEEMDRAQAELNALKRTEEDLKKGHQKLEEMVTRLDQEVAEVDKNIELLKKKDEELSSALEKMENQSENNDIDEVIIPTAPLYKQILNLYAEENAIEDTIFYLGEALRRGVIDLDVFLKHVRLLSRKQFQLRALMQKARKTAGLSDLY
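Compounds were pin-transferred onto Tsg101 binding domain (10 uM final) in HEPES pH 7.5 buffer, then FITC-PTAP peptide was added at 50 nM final. After 20 min at RT, polarization reported peptide displacement across a qHTS concentration series.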
SW480 rereplic: A quantitative high throughput screen for small molecules that induce DNA re-replication in SW480 colon adenocarcinoma cells; Potency, µM (top dose mostly 46.1 µM), inactives show at the top dose re-replication activation, most hits filed as activators; actives 1.8% (n = 340,000); SW480 DNA re-replication, Hoechst DNA content imaging, 48 h; AID 624297, 2012; also: % of control where 0% means no effect; nearly all actives have a fitted effect of over 55% in size
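Compounds, transferred as 23 nL by pin tool, were incubated with cells for 48 hr; DNA content per nucleus was then quantified by Hoechst staining and fluorescence plate imaging.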
KB-V1 cytotox: qHTS assay for MDR1-selective chemotherapeutics: Primary screen using the drug-selected MDR subline cells KB-V1. actives 3.4% (n = 400,000). KB-V1 MDR cells viability, CellTiter-Glo, 72 h. Potency, µM (highest dose often 46.1 µM), usual class: cytotoxic; also: % is scaled to controls: 0 for no effect and ±100 for the full control effect; nearly all actives have a fitted effect of over 60% in size
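Drug-selected KB-V1 cells, grown in DMEM lacking phenol red with 10% FBS, receive compound titrations; after three days at 37 degrees C, surviving cell ATP is quantified by CellTiter-Glo luminescence and responses normalized and curve-fitted.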
Numbers without * were called inactive. Unless noted, calls follow the shape of the dose curve; as a rule, active = well fitted curve in the direction sought with a large enough effect; inconclusive = small, poorly fitted or top-dose-only effect, or another doubt; inactive = no such curve, though single readings can be large; an effect the other way counts as inactive or inconclusive. Potency is read from the fitted curve at half-maximal effect.

For COc1ccc(-c2cc(C(F)(F)F)c(C#N)c(SCC(=O)Nc3ccc(C)cc3)n2)cc1 the results were MCF10A rerep 6%, KB-3-1 tox inactive, RGS4 inh -7%, PTAP TSG101 blk -1%, SW480 rereplic -2% and KB-V1 cytotox inactive.
Screening COC(=O)c1c(NC(=O)c2ccco2)sc(C)c1C returned MCF10A rerep inconclusive, KB-3-1 tox inactive, RGS4 inh -30%, PTAP TSG101 blk -11%, SW480 rereplic inconclusive and KB-V1 cytotox inactive.
`Cc1cc(C(=O)c2ccc(Cl)cc2)c(NC(=O)CCl)s1` gave MCF10A rerep 21µM*, KB-3-1 tox inconclusive, RGS4 inh -21%, PTAP TSG101 blk -3%, SW480 rereplic inconclusive and KB-V1 cytotox inconclusive.
Cc1ccccc1Cn1nnc2sc3c(c2c1=O)CCCC3 was read as RGS4 inh -15%.
For COc1ccc(C(=O)c2oc3ccc(OC)cc3c2N)cc1 the results were MCF10A rerep 26µM*, KB-3-1 tox inactive, RGS4 inh -17%, PTAP TSG101 blk 2%, SW480 rereplic 6% and KB-V1 cytotox inactive.
Screening Cc1nn(-c2ccccc2)c(Cl)c1/C=C(\C#N)C(=O)NC(C)C returned MCF10A rerep 23µM*, KB-3-1 tox inconclusive, RGS4 inh -54%, PTAP TSG101 blk 6%, SW480 rereplic inconclusive and KB-V1 cytotox inactive.
Screening COc1cc(C=O)cc(OC)c1OS(=O)(=O)c1ccc(NC(C)=O)cc1 returned MCF10A rerep inconclusive, KB-3-1 tox inactive, RGS4 inh -8%, PTAP TSG101 blk 1%, SW480 rereplic -20% and KB-V1 cytotox inactive.
O=C(NC1(C(F)(F)F)N=C(c2ccccc2)NC1=O)c1ccc(Cl)cc1Cl (stereo not given) was read as MCF10A rerep -5%, KB-3-1 tox inactive, RGS4 inh 3%, SW480 rereplic 4% and KB-V1 cytotox 18µM*.
`CCCCn1c(SCC(=O)N2CCN(c3ccccc3)CC2)nc2ccsc2c1=O` gave MCF10A rerep inconclusive, KB-3-1 tox inactive, RGS4 inh -16%, SW480 rereplic 16% and KB-V1 cytotox 8.2µM*.
COc1ccc(S(=O)(=O)NCCc2sc(-c3ccccc3)nc2C)cc1OC was read as KB-3-1 tox inactive, RGS4 inh -7% and KB-V1 cytotox inconclusive.
For O=C(NCc1ccco1)c1ccc(COc2cccc3ccccc23)cc1 the results were MCF10A rerep -6%, KB-3-1 tox inactive, RGS4 inh -2%, PTAP TSG101 blk 1%, SW480 rereplic inconclusive and KB-V1 cytotox 21µM*.
For CC(=O)Nc1nonc1-c1nc2ccccc2n1Cc1nnc(C)o1 the results were MCF10A rerep 3%, KB-3-1 tox inactive, RGS4 inh 31%, PTAP TSG101 blk -4%, SW480 rereplic -2% and KB-V1 cytotox inconclusive.
For Cc1nn(Cc2ccc(F)cc2)c(C)c1NC(=O)c1nn(C)cc1Cl the results were MCF10A rerep -1%, KB-3-1 tox inactive, RGS4 inh -31%, PTAP TSG101 blk -1%, SW480 rereplic 1% and KB-V1 cytotox 9.2µM*.
For COc1cc(OC)c(NC(=O)CSc2nccn2C)cc1Cl the results were KB-3-1 tox inactive, RGS4 inh 6% and KB-V1 cytotox inconclusive.
`CSc1cccc(NC(=O)CN2C(=O)COc3ccc(S(=O)(=O)N4CCC(C)CC4)cc32)c1` gave RGS4 inh 6%.
`O=C(Nc1ccc(OC(F)(F)F)cc1)Nc1cccc([N+](=O)[O-])c1` gave MCF10A rerep 12µM*, KB-3-1 tox 12µM*, RGS4 inh -15%, PTAP TSG101 blk -1%, SW480 rereplic inconclusive and KB-V1 cytotox 16µM*.
Cc1ccc(-c2n[nH]c(=S)n2/N=C/c2c(C)nn(-c3ccccc3)c2C)cc1 was read as MCF10A rerep inconclusive, KB-3-1 tox inactive, RGS4 inh -34%, PTAP TSG101 blk 1%, SW480 rereplic inconclusive and KB-V1 cytotox inactive.
For CCOC(=O)c1c(C)c(C(=O)Nc2ccc(N(C)C)cc2)c(C)n1CC the results were MCF10A rerep 6.5µM*, KB-3-1 tox 7.3µM*, RGS4 inh -34%, PTAP TSG101 blk -1%, SW480 rereplic 10µM* and KB-V1 cytotox 4.1µM*.
Brc1ccc2oc3c(N4CCOCC4)ncnc3c2c1 was read as MCF10A rerep 12%, KB-3-1 tox inactive, RGS4 inh -28%, PTAP TSG101 blk -2%, SW480 rereplic -4% and KB-V1 cytotox 16µM*.
`N=c1c(C(=O)NC2CCCC2)cc2c(=O)n3ccccc3nc2n1Cc1ccccc1` gave MCF10A rerep inconclusive, KB-3-1 tox inactive, RGS4 inh 0%, PTAP TSG101 blk 0%, SW480 rereplic inconclusive and KB-V1 cytotox inactive.
Screening C=CCn1c(SCC(=O)c2ccccc2)nnc1-c1ccc2c(c1)OCO2 returned MCF10A rerep inconclusive, KB-3-1 tox inactive, RGS4 inh inconclusive, PTAP TSG101 blk -2%, SW480 rereplic inconclusive and KB-V1 cytotox 21µM*.
`COc1ccc(S(=O)(=O)NCCc2sc(C)nc2C)cc1` gave KB-3-1 tox inactive, RGS4 inh 6% and KB-V1 cytotox inconclusive.
Screening Cc1ccc(S(=O)(=O)NC2c3cccc4cccc(c34)C2Sc2nc(C)cc(C)n2)cc1 (stereo not given) returned MCF10A rerep inconclusive, KB-3-1 tox inactive, RGS4 inh -17%, PTAP TSG101 blk -1%, SW480 rereplic -59% and KB-V1 cytotox 5.2µM*.
COC(=O)c1ccc(OCC(O)CN2CCc3cc(OC)c(OC)cc3C2c2ccccc2)cc1 (stereo not given) was read as MCF10A rerep 21µM*, KB-3-1 tox inactive, RGS4 inh -33%, PTAP TSG101 blk -3%, SW480 rereplic 25% and KB-V1 cytotox inactive.
`CCOC(=O)C(C)N1C(=O)S/C(=C\c2ccc(-c3ccccc3C(=O)O)o2)C1=O` (stereo not given) gave MCF10A rerep -8%, KB-3-1 tox inactive, RGS4 inh -9%, PTAP TSG101 blk 2%, SW480 rereplic inconclusive and KB-V1 cytotox inactive.
Screening CCCCC(CC)CO (stereo not given) returned MCF10A rerep 7%, KB-3-1 tox inactive, RGS4 inh 22%, PTAP TSG101 blk -8%, SW480 rereplic -69% and KB-V1 cytotox inactive.

Screens (PubChem)
